# Laboratory results published in PubChem BioAssay (NCATS).
# Records with an inconclusive call do not appear. Entries that show only a call come without a potency. The source made the active and inactive calls. Unless noted, calls follow the shape of the dose curve; as a rule, active = well fitted curve in the direction sought with a large enough effect; inconclusive = small, poorly fitted or top-dose-only effect, or another doubt; inactive = no such curve, though single readings can be large; an effect the other way counts as inactive or inconclusive.
# How the values were obtained:
# [1] = S16 Schwann cell viability assay (CellTiter-Glo assay) (AID 624031);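 also: native untransfected S16 rat Schwann cells; cellular ATP luminescence as a viability measure; nearly all actives have a fitted effect of over 70% in size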
# Procedure, shortened: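 Parental S16 cells, 24 h compound, 37 °C. ATP-luminescence viability; DMSO = 0% activity, empty wells as reference; curves classified by fit quality and efficacy.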
# [2] = S16 Schwann cell PMP22 intronic element beta-lactamase assay (AID 624044; calls by dose curve; also: nearly all actives have a fitted effect of over 15% in size; also: potency is read from the fitted curve at half-maximal effect)
# Procedure, shortened: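 Beta-lactamase reporter under a PMP22 intronic regulatory element in stable S16 rat Schwann cells; 24 h compound exposure. 460 nm blue signal normalized between DMSO (0%) and potassium clavulanate, with 535 nm FRET tracking viability; curves classed by r2 and response.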
# [3] = Cytotoxicity counterscreen for NFkB agonists and antagonists (AID 624476);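 also: cells exposed to compound for 48 hours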; also: potency is read from the fitted curve at half-maximal effect
# [4] = qHTS Assay for Identification of Small Molecule Agonists for NFkB Signaling Pathway. (AID 624478);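 also: compounds tested together with TNF alpha at its EC50 of 10 pM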
# Procedure, shortened: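 Compounds were added with 10 pM TNF alpha (EC50 level) to ME-180 NFkB-bla cells in low-serum Opti-MEM and incubated 5 hrs at 37 C. Beta-lactamase FRET read-out used 405 nm excitation and 460 and 530 nm emission.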
# [5] = qHTS Assay for Identification of Small Molecule Antagonists for NFkB Signaling Pathway. (AID 624479; calls by dose curve;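 also: pathway stimulated with TNF alpha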; also: potency is read from the fitted curve at half-maximal effect)
# [6] = Cell Proliferation Assay against the TMD8 Cell Line (AID 651645); conditions: TMD8 DLBCL cell line proliferation/viability; at 46.1 µM (top of the series);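 also: cells exposed to compound for 48 h before reading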
# Procedure, shortened: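 500 TMD8 cells/well, RPMI + Glutamax, no phenol red, 5% FBS; cpd added immediately; 48 h, 37C, 5% CO2; CellTiter-Glo, luminescence. Controls: DMSO = 100%, bortezomib 9.2 uM final = 0%.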
# [7] = Cell Proliferation Assay against the HBL1 Cell Line (AID 651646); conditions: HBL1 DLBCL cells; at 46.1 µM (top of the series);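 also: cells exposed to compound for 48 h before reading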
# Procedure, shortened: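 After a 48 h incubation of 500 HBL1 cells/well in phenol red-free RPMI plus 5% FBS, relative luciferase units from CellTiter-Glo gave percent activity against DMSO and 9.2 uM bortezomib (final) controls.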
# [8] = target: Glutaminase kidney isoform, mitochondrial (Homo sapiens) (UniProt O94925); experiment: qHTS for Inhibitors of Glutaminase (GLS): LOPAC Validation (AID 624146);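 also: glutamate product detected by oxidase and peroxidase coupled Amplex red fluorescence gain; nearly all actives have a fitted effect of over 60% in size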
# Procedure, shortened: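 Assay buffer: 45 mM KH2PO4 pH 8.2, 0.02% Tween-20. hKGA acts on L-glutamine (1 mM solution added); product glutamate is reported by an oxidase/peroxidase Amplex Red coupling, with fluorescence taken at baseline and 30 min.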
# [9] = qHTS of Trypanosoma Brucei Inhibitors: LOPAC Validation (AID 624147)
# Procedure, shortened: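 Readout: single end-point luminescence (Kinase-Glo Plus, 10 min). Reaction conditions were TbPYK/substrate plus 130 uM ADP, 45 min at RT, pH 7.2 TEA buffer. No-enzyme wells served as controls, and data were normalized before concentration-response fitting.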
# [10] = target: Glucagon-like peptide 1 receptor (Homo sapiens) (UniProt P43220); experiment: qHTS of GLP-1 Receptor Agonists: LOPAC Validation (AID 624148);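 also: higher luminescence signal means agonism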
# Procedure, shortened: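 HEK293 cells stably co-expressing a cAMP-responsive luciferase reporter and a hypersensitive GLP-1R were plated 12 h at 37 °C and exposed to compounds for 4-6 hr at 37 °C, 5% CO2. Luminescence was read 12 min after adding detection reagent.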
# [11] = qHTS of Nrf2 Activators: LOPAC Validation (AID 624149)
# Procedure, shortened: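 Luciferase signal from ARE activation, read with Steady-Glo after 30 min at room temperature. Compounds were pin-transferred onto AREc32_Fluc cells (1000/well, OPTI-MEM/5% FBS, seeded overnight) and left 24 hr at 37 deg C.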
# [12] = HTS Assay for Allosteric Antagonists of the Human D2 Dopamine Receptor: Hit Validation in HTRF (AID 624455);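 also: stable D1 dopamine receptor cell line scored for blocking the D1 response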
# Procedure, shortened: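 Inhibition of the D1-mediated response was measured by HTRF. Cells used were a line stably expressing the D1 dopamine receptor.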
# [13] = Cell Proliferation Assay against the TMD8 Cell Line (Caspase readout at 16 hrs) (AID 651712); also: potency is read from the fitted curve at half-maximal effect
# Procedure, shortened: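 16 h, 37 °C, TMD8 (500 cells/well), RPMI/5% FBS no phenol red; Caspase-Glo 3/7, 15 min RT, luminescence; %act: DMSO 0, bortezomib 9.2 uM final 100.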
# [14] = S16 Schwann cell PMP22 intronic element firefly luciferase assay (AID 624032); also: nearly all actives have a fitted effect of over 30% in size; also: potency is read from the fitted curve at half-maximal effect
# Procedure, shortened: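 Rat S16 Schwann cells stably carrying a PMP22 intronic element-driven Fluc reporter were seeded overnight, then exposed to compounds for 24 h at 37 °C. Luminescence was normalized to PTC124 (positive control) and DMSO (0% activity).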
# Glucagon-like peptide 1 receptor (Homo sapiens), sequence (P43220 whole entry, looked up): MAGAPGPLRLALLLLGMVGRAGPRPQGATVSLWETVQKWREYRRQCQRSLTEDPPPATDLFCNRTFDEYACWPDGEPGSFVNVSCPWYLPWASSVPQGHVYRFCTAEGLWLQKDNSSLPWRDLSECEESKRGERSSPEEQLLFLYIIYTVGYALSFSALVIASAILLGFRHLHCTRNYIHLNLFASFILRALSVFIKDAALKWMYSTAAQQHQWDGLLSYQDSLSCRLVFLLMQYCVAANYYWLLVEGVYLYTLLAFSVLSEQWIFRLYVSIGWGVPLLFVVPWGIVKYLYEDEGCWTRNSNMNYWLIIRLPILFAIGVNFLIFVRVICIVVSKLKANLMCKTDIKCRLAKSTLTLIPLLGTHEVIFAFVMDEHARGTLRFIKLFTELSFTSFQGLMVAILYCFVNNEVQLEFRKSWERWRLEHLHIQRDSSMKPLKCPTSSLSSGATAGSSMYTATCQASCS
# Glutaminase kidney isoform, mitochondrial (Homo sapiens), sequence (O94925 whole entry, looked up, canonical isoform): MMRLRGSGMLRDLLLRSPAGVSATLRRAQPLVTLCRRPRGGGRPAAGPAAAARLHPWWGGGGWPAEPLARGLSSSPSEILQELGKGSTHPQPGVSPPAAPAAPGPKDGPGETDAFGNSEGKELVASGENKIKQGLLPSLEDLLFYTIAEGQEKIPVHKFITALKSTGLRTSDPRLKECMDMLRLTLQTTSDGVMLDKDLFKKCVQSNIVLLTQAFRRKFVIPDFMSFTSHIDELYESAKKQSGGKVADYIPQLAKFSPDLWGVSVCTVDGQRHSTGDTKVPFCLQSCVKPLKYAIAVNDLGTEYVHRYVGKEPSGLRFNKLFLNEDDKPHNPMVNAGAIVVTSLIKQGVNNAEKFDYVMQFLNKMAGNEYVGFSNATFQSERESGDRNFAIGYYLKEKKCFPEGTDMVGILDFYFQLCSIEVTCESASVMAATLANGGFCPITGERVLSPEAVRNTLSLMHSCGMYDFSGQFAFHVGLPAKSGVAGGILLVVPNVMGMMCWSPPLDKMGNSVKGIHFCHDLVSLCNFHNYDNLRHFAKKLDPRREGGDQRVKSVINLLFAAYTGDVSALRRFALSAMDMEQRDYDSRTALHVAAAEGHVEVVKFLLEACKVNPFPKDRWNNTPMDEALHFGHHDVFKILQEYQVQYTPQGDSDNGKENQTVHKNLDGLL
smiles,measurement,setting,value
O=C1C(CCC(O)c2ccc(F)cc2)C(c2ccc(O)cc2)N1c1ccc(F)cc1 (stereo not drawn),outcome,[1],inactive
same,Potency,[2],inactive
same,Potency,[3],inactive
same,outcome,[4],inactive
same,Potency,[5],inactive
same,viability (% of control),[6],87.2%
same,"viability, percent of control",[7],68%
NS(=O)(=O)c1cc(Cl)c(Cl)c(S(N)(=O)=O)c1,outcome,[1],inactive
CC(C)C[C@@H](C(=O)N[C@H](C(=O)OC1CCCC1)c1ccccc1)[C@H](O)C(=O)NO,Potency,[3],inactive
same,outcome,[4],inactive
same,Potency,[5],inactive
same,viability (% of control),[6],4.45%
same,"viability, percent of control",[7],6.68%
C[C@@H](O[C@H]1OCCN(Cc2n[nH]c(=O)[nH]2)[C@@H]1c1ccc(F)cc1)c1cc(C(F)(F)F)cc(C(F)(F)F)c1,Potency,[3],29.6 µM (active)
same,outcome,[4],inactive
same,Potency,[5],23.7 µM (active)
O=C1CN2Cc3c(ccc(Cl)c3Cl)N=C2N1,Potency,[3],inactive
same,outcome,[4],inactive
same,Potency,[5],inactive
Fc1ccc(C(c2ccc(F)cc2)N2CCN(CC=Cc3ccccc3)CC2)cc1,Potency,[2],inactive
C=CCc1cccc(C=NNC(=O)CN2CCN(Cc3ccccc3)CC2)c1O,outcome,[8],inactive
same,outcome,[9],inactive
same,outcome,[10],inactive
same,outcome,[11],inactive
same,outcome,[12],inactive
COc1nc(C)cnc1NS(=O)(=O)c1cccnc1-c1ccc(-c2nnco2)cc1,Potency,[3],inactive
same,outcome,[4],inactive
same,Potency,[5],inactive
same,viability (% of control),[6],116%
same,"viability, percent of control",[7],92.3%
same,Potency,[13],inactive
CCC=CC[C@H]1C(=O)CC[C@@H]1CC(=O)OC,Potency,[3],inactive
same,outcome,[4],inactive
same,Potency,[5],inactive
same,viability (% of control),[6],114%
same,"viability, percent of control",[7],109%
same,Potency,[13],inactive
Cc1cc2nc3c(=O)[nH]c(=O)nc-3n(CC(O)C(O)C(O)CO)c2cc1C (stereo not drawn),outcome,[1],inactive
same,Potency,[2],inactive
CCCCOCCOc1nc(-c2ccc(C(=O)O)c(F)c2)sc1C,Potency,[3],inactive
same,outcome,[4],inactive
same,Potency,[5],inactive
same,viability (% of control),[6],98.4%
same,"viability, percent of control",[7],84.4%
same,Potency,[13],inactive
CCCCn1c(=O)n(Cc2ccccc2F)c(=O)c2[nH]c(Cc3ccc(NC(C)=O)cc3)nc21,Potency,[3],inactive
same,outcome,[4],inactive
same,Potency,[5],6.68 µM (active)
same,viability (% of control),[6],5.19%
same,"viability, percent of control",[7],4.28%
same,Potency,[13],inactive
O=C(O)c1nc(=O)[nH]c(=O)[nH]1,outcome,[1],inactive
same,Potency,[14],16.1 µM (active)
same,Potency,[2],inactive
COc1cc2nccc(Oc3ccc(NC(=O)Nc4cc(C)on4)c(Cl)c3)c2cc1OC,Potency,[3],inactive
same,outcome,[4],inactive
same,Potency,[5],16.8 µM (active)
same,viability (% of control),[6],6.06%
same,"viability, percent of control",[7],26.7%
C=C1c2cccc(O)c2C(O)=C2C(=O)[C@@]3(O)C(O)=C(C(N)=O)C(=O)[C@@H](N(C)C)[C@@H]3[C@@H](O)[C@H]12,Potency,[14],inactive
same,Potency,[2],inactive
CC(C)CN(C[C@@H](O)[C@H](Cc1ccccc1)NC(=O)O[C@H]1CO[C@H]2OCC[C@H]21)S(=O)(=O)c1ccc(N)cc1,outcome,[1],inactive
same,Potency,[14],inactive
NCC1CCC(C(=O)O)CC1 (stereo not drawn),outcome,[1],inactive
same,Potency,[14],inactive
same,Potency,[2],inactive
CCNC(=O)c1noc(-c2cc(C(C)C)c(O)cc2O)c1-c1ccc(CN2CCOCC2)cc1,Potency,[3],inactive
same,outcome,[4],inactive
same,Potency,[5],0.0009 µM (active)
same,viability (% of control),[6],7.59%
same,"viability, percent of control",[7],47.2%
CCC(=O)N1CCN(c2ccc(-n3c(=O)ccc4cnc5ccc(-c6cnc7ccccc7c6)cc5c43)cc2C(F)(F)F)CC1,Potency,[3],13.2 µM (active)
same,outcome,[4],inactive
same,Potency,[5],5.3 µM (active)
same,viability (% of control),[6],3.32%
same,"viability, percent of control",[7],4.82%
same,Potency,[13],18.7 µM (active)
CN1CCN2c3ncccc3Cc3ccccc3C2C1 (stereo not drawn),outcome,[1],inactive
same,Potency,[14],inactive
same,Potency,[2],inactive
Clc1ccc(COC(Cn2ccnc2)c2ccc(Cl)cc2Cl)c(Cl)c1 (stereo not drawn),outcome,[1],inactive
same,Potency,[14],8.7 µM (active)
same,Potency,[2],inactive
CN1CC(=O)N2C(Cc3c([nH]c4ccccc34)[C@H]2c2ccc3c(c2)OCO3)C1=O (stereo partly drawn),outcome,[1],inactive
same,Potency,[2],inactive
COc1cc2c(cc1OC)CC(=O)N(CCCN(C)C[C@H]1Cc3cc(OC)c(OC)cc31)CC2,outcome,[1],inactive
same,Potency,[14],inactive
same,Potency,[3],inactive
same,outcome,[4],inactive
same,Potency,[5],inactive
same,viability (% of control),[6],108%
same,"viability, percent of control",[7],122%
same,Potency,[13],inactive
N#CC(c1ccc(Cl)cc1)c1c(Cl)cc(-n2ncc(=O)[nH]c2=O)cc1Cl (stereo not drawn),outcome,[1],inactive
same,Potency,[14],inactive
same,Potency,[2],inactive
CC(C)Oc1cc(Nc2nc(N[C@@H](C)c3ccc(F)cn3)ncc2Cl)[nH]n1,Potency,[3],2.96 µM (active)
same,outcome,[4],inactive
same,Potency,[5],14.9 µM (active)
same,viability (% of control),[6],0.843%
same,"viability, percent of control",[7],13.4%
same,Potency,[13],inactive
COc1c(C)c2c(c(O)c1CC=C(C)CCC(=O)OCCN1CCOCC1)C(=O)OC2,Potency,[14],5.1 µM (active)
same,Potency,[2],2.82 µM (active)
COc1cccc(OC)c1-c1cc(C(=O)NC2(C(=O)O)C3CC4CC(C3)CC2C4)nn1-c1ccnc2cc(Cl)ccc12 (stereo not drawn),Potency,[3],14.8 µM (active)
same,outcome,[4],inactive
same,Potency,[5],16.8 µM (active)
same,viability (% of control),[6],69%
same,"viability, percent of control",[7],3.08%
same,Potency,[13],23.5 µM (active)
COc1ccnc(CS(=O)c2nc3ccc(OC(F)F)cc3[nH]2)c1OC (stereo not drawn),outcome,[1],inactive
same,Potency,[14],inactive
same,Potency,[2],inactive
